Laboratory results as given in a collection of fitness landscapes (doi:10.1126/science.1257360).
Over roughly 140,000 sequences, “enrichment ratio after two sorts for PhoP signalling” has its median near 0; the highest 2% begin near 11. The entries come from a sample that favours the highest values as a whole.

B1: PhoQ; a variant is named by its letters at X, in order, P23837 (parent)
chain: MKKLLRLFFPLSLRVRFLLATAAVVLVLSLAYGMVALIGYSVSFDKTTFRLLRGESNLFYTLAKWENNKLHVELPENIDKQSPTMTLIYDENGQLLWAQRDVPWLMKMIQPDWLKSNGFHEIEADVNDTSLLLSGDHSIQQQLQEVREDDDDAEMTHSVAVNVYPATSRMPKLTIVVVDTIPVELKSSYMVWSWFIYVLSANLLLVIPLLWVAAWWSLRPIEALAKEVRELEEHNRELLNPATTRELTSLVRNLNRLLKSERERYDKYRTTLTDLTHSLKTPLXXLQXXLRSLRSEKMSVSDAEPVMLEQISRISQQIGYYLHRASMRGGTLLSRELHPVAPLLDNLTSALNKVYQRKGVNISLDISPEISFVGEQNDFVEVMGNVLDNACKYCLEFVEISARQTDEHLYIVVEDDGPGIPLSKREVIFDRGQRVDTLRPGQGVGLAVAREITEQYEGKIVAGESMLGGARMEVIFGRQHSAPKDE

Variants of: B1
Assay: enrichment ratio after two sorts for PhoP signalling (ratio (wild type AVST 3.29)); higher = more functional
Details: with PhoP (E. coli)

Variant	enrichment ratio
KQNP	≤ 0.25
RGWC	≤ 0.25
PCRT	≤ 0.25
DAYY	≤ 0.25
HSCT	≤ 0.25
VRFP	≤ 0.25
DLDP	≤ 0.25
DHCF	≤ 0.25
MCIR	≤ 0.25
TEAT	17
TEYI	8.43
TEET	≤ 0.25
TELT	14.5
MELD	≤ 0.25
TELD	13.4
TELA	16.8
TEFT	5.71
TEVT	3.71
TEWI	4.93
NELD	≤ 0.25
TENT	3.14
NHGP	≤ 0.25
KQPT	≤ 0.25
KTHI	≤ 0.25
QTDQ	≤ 0.25

Variant	enrichment ratio
GRFL	≤ 0.25
AWWN	≤ 0.25
HNIY	≤ 0.25
YESG	0.306
TELN	21.6
HPLH	≤ 0.25
NELC	5.14
TELY	15.5
DELY	≤ 0.25
TELC	11.4
HPLN	≤ 0.25
TEYN	3.14
NELY	≤ 0.25
TELH	11.2
QELC	≤ 0.25
NELH	2.12
KTRY	≤ 0.25
PMLD	≤ 0.25
APTN	≤ 0.25
TEAD	16.8
TEAA	2.61
MEAF	≤ 0.25
QEAF	≤ 0.25
QEGT	24.3
QEAD	≤ 0.25

Variant	enrichment ratio
MEAS	3.94
TEAF	13.8
QRGT	≤ 0.25
TEAS	16.2
QEAS	10.1
QGGT	8.36
EISC	≤ 0.25
KVKA	≤ 0.25
EFER	≤ 0.25
EFNA	≤ 0.25
IKFE	≤ 0.25
PTLL	≤ 0.25
SHIM	2.2
PILC	≤ 0.25
TELL	16.9
NELL	≤ 0.25
YTYS	≤ 0.25
MELF	0.528
CDYS	≤ 0.25
MELL	3.52
TEYS	11.9
TELW	≤ 0.25
TELP	≤ 0.25
TELF	12.2
TELS	12.5

Variant	enrichment ratio
NELF	≤ 0.25
PWMG	≤ 0.25
ETEG	≤ 0.25
ASGY	3.18
YDLK	≤ 0.25
MDNI	≤ 0.25
IQKP	≤ 0.25
VRDA	≤ 0.25
WIHY	≤ 0.25
FACS	≤ 0.25
ESAP	≤ 0.25
RPEH	≤ 0.25
MELI	6.46
QELI	≤ 0.25
NHGT	≤ 0.25
THGT	≤ 0.25
TEGT	22.6
TELI	19.5
ADTR	≤ 0.25
QRFP	≤ 0.25
VSPY	≤ 0.25
KSWC	≤ 0.25
MMWC	≤ 0.25
LCWC	≤ 0.25
QPWC	≤ 0.25

Variant	enrichment ratio
QFWC	17.1
WIWC	≤ 0.25
QRWC	≤ 0.25
KAWC	≤ 0.25
TSWC	17.5
TGWC	13.8
YAWC	≤ 0.25
TAWC	11.3
NPNK	≤ 0.25
MMHM	≤ 0.25
SCKK	≤ 0.25
TYID	≤ 0.25
LNTD	≤ 0.25
IKRA	≤ 0.25
QRQH	≤ 0.25
NYNA	≤ 0.25
MFGV	≤ 0.25
TNWC	≤ 0.25
MNWC	11.8
LNWC	≤ 0.25
HPWC	≤ 0.25
NRWC	≤ 0.25
TQWC	29.7
NEWC	≤ 0.25
NQWC	≤ 0.25

Variant	enrichment ratio
TEWC	33.2
FYWP	≤ 0.25
RAPP	≤ 0.25
TIYT	2.66
HIYY	≤ 0.25
IYRV	≤ 0.25
SKMA	3.27
WRFK	≤ 0.25
DFPC	≤ 0.25
YMWR	≤ 0.25
MKAI	≤ 0.25
YTAI	≤ 0.25
MTAI	17.8
QAAI	12.7
TPAI	≤ 0.25
QPAI	≤ 0.25
GKTK	≤ 0.25
YGMR	≤ 0.25
ACFV	≤ 0.25
YCLM	14.9
YYLM	≤ 0.25
ISLM	12.9
HMPM	≤ 0.25
HMTM	11.7
IALM	6.67

Variant	enrichment ratio
FCLM	12.7
HMGM	≤ 0.25
YCWM	≤ 0.25
FVLM	8.14
ISWM	≤ 0.25
KCLM	≤ 0.25
QYLA	≤ 0.25
RGIA	≤ 0.25
WTPQ	≤ 0.25
MDVM	8.67
PTAN	≤ 0.25
QCEP	≤ 0.25
CALR	≤ 0.25
WMFY	≤ 0.25
IQQW	≤ 0.25
VWEW	≤ 0.25
HMQF	≤ 0.25
YSKM	≤ 0.25
WFWG	≤ 0.25
GVAV	≤ 0.25
TSLM	16.7
HSFM	≤ 0.25
SYLM	≤ 0.25
NSLM	7.81
KSLM	≤ 0.25

Variant	enrichment ratio
HSLA	≤ 0.25
FSLM	19.2
HSLM	22.1
FFLM	≤ 0.25
FQLM	1.74
SSLM	17.1
QNNM	≤ 0.25
YPIG	≤ 0.25
PMYL	≤ 0.25
WVSG	≤ 0.25
GGKL	≤ 0.25
LPCH	≤ 0.25
RYCQ	≤ 0.25
HSWM	≤ 0.25
FAPM	0.451
HSCK	≤ 0.25
HSTM	13.1
MALM	9.02
FALM	17
AEWY	6.65
